Assay [1] is described as follows: qHTS profiling of the MIPE4 collection as inhibitors of Plasmodium falciparum (3D7) proliferation (AID 743344).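 Also: scaled between DMSO vehicle wells and 0.29 µM artemisinin as full inhibition.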 Conditions: P. falciparum 3D7 in erythrocytes, SYBR Green DNA fluorescence, 72 h; at 28.5 µM unless noted. Summed up: (§1)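 Parasite DNA was quantified by SYBR Green I fluorescence (ex 485, em 535 nm) after overnight lysis in saponin/Triton buffer at room temperature. Cultures at 0.3% parasitemia and 2.5% hematocrit were first exposed to compound for 72 h at 37 C; signals were normalised to artemisinin (0.29 uM) and vehicle wells.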

Assay [2] can be described thus: qHTS profiling of the MIPE4 collection as inhibitors of Plasmodium falciparum (DD2) proliferation (AID 743345). Conditions: P. falciparum Dd2 in erythrocytes, SYBR Green DNA, 72 h; at 28.5 µM unless noted. Summed up:
as §1

Assay [3] is described as follows: qHTS profiling of the MIPE4 collection as inhibitors of Plasmodium falciparum (DD2) proliferation (Rep 2) (AID 743346). Conditions: P. falciparum Dd2 in erythrocytes, SYBR Green DNA, 72 h; at 28.5 µM unless noted. Summed up:
as §1

The nature of assay [4]: qHTS profiling of the MIPE4 collection as inhibitors of Plasmodium falciparum (HB3) proliferation (AID 743347).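 Also: plate controls were DMSO vehicle wells for no effect and artemisinin wells for full effect.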 To be noted: P. falciparum HB3 in erythrocytes, SYBR Green DNA, 72 h; at 28.5 µM unless noted. The procedure, abridged: as §1

For the compound `O=C(O)c1ccc(Nc2ncc3c(n2)-c2ccc(Cl)cc2C(c2c(F)cccc2F)=NC3)cc1`, in assay [1], the parasite growth, % of DMSO control turned out to be 56.9%. The compound further had a parasite growth remaining, % of DMSO control (lower = more inhibition) in assay [2] of 82.8%. Further, the parasite growth, % of control (lower = inhibition) in assay [3] turned out to be 44%. The growth, % of control in assay [4] stood at 52.9%.

`CC[C@H]1OC(=O)[C@H](C)[C@@H](O[C@H]2C[C@@](C)(OC)[C@@H](O)[C@H](C)O2)[C@H](C)[C@@H](O[C@@H]2O[C@@H](C)C[C@H](N(C)C)[C@@H]2O)[C@](C)(O)C[C@@H](C)C(=O)[C@H](C)[C@@H](O)[C@]1(C)O`: the parasite growth, % of DMSO control in assay [1] came to 60.1%. Besides, the parasite growth remaining, % of DMSO control (lower = more inhibition) in assay [2] came out at 75%. In assay [3], the parasite growth, % of control (lower = inhibition) came to 47.1%. In assay [4], this compound displayed a growth, % of control of 82.4%.

In the case of `Cc1cc(C(=O)NOCCO)c(Nc2ccc(I)cc2F)n(C)c1=O`, the parasite growth, % of DMSO control in assay [1] amounted to 51.4%. In addition, the parasite growth remaining, % of DMSO control (lower = more inhibition) in assay [2] worked out at 87.7%. Besides, the parasite growth, % of control (lower = inhibition) in assay [3] came to 84.7%. Further, in assay [4], the growth, % of control is 66.5%.

For `CC(C)C[C@H](NC(=O)CNC(=O)c1cc(Cl)ccc1Cl)B1OC(=O)CC(CC(=O)O)(C(=O)O)O1` (stereo partly specified), the parasite growth, % of DMSO control in assay [1] is 4.74%. Besides, the parasite growth remaining, % of DMSO control (lower = more inhibition) in assay [2] stood at 7.15%. Besides, in assay [3], the parasite growth, % of control (lower = inhibition) worked out at 7.43%. The growth, % of control in assay [4] came to 8.02%.

In assay [1], `Cn1cc(CNCC2CCN(c3ncc(C(=O)NO)cn3)CC2)c2ccccc21` displayed a parasite growth, % of DMSO control of 4.76%. Moreover, the parasite growth remaining, % of DMSO control (lower = more inhibition) in assay [2] amounted to 7.34%. In assay [3], this compound yielded a parasite growth, % of control (lower = inhibition) of 8.03%. Besides, in assay [4], the growth, % of control worked out at 7.88%.

For the compound `COc1ccc([C@@H]2CNC(=O)C2)cc1OC1CCCC1`, the parasite growth, % of DMSO control in assay [1] was 106%. The compound also showed a parasite growth remaining, % of DMSO control (lower = more inhibition) in assay [2] of 96.4%. This compound yielded a parasite growth, % of control (lower = inhibition) in assay [3] of 67%. Also, the growth, % of control in assay [4] came to 102%.

In turn, `CCn1c(=O)c2c(nc(C=Cc3ccc(OC)c(OC)c3)n2C)n(CC)c1=O` showed a parasite growth, % of DMSO control in assay [1] of 37.9%. Besides, the parasite growth remaining, % of DMSO control (lower = more inhibition) in assay [2] worked out at 83.4%. Further, in assay [3], the parasite growth, % of control (lower = inhibition) amounted to 34.2%. The same compound registered a growth, % of control in assay [4] of 47.9%.

`OCCNC1CCCc2c1[nH]c1ccc(-c3ccccc3)cc21` (stereo unspecified) had a parasite growth, % of DMSO control in assay [1] of 7.39%. The same compound had a parasite growth remaining, % of DMSO control (lower = more inhibition) in assay [2] of 15.7%. Moreover, in assay [3], the parasite growth, % of control (lower = inhibition) is 13.3%. This compound also registered a growth, % of control in assay [4] of 3.72%.

`C[C@H](NC(=O)[C@@H](O)c1cc(F)cc(F)c1)C(=O)N[C@@H]1C(=O)N(C)c2ccccc2-c2ccccc21` came in with a parasite growth, % of DMSO control in assay [1] of 11%. The parasite growth remaining, % of DMSO control (lower = more inhibition) in assay [2] was 12.1%. The same compound had a parasite growth, % of control (lower = inhibition) in assay [3] of 27.7%. This compound also returned a growth, % of control in assay [4] of 8.44%.

(Values after PubChem BioAssay (NCATS).)
